Measured values published in the supplement of paper PMC8728848.
The sample as a whole holds a higher share of the strongest signals than the screen did.

Key:
Assay in all cases: glycan array binding signal (z-score within array); higher = stronger binding
Settings in all cases: glycan notation: IUPAC condensed, linker removed; mutation: F63H
Fuc(a1-2)Gal(b1-3)GalNAc = molecular target: Fuc(a1-2)Gal(b1-3)GalNAc
Summary of the method: (§1)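 The Consortium for Functional Glycomics database supplied 3228 glycan arrays, of which those lacking an available protein sequence were dropped. The binding signal, a within-array Z-score, was averaged across arrays of the same protein sequence and across linkers. Negative scores can be read as non-binding.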

[1] = molecular target: Fuc(a1-2)Gal(b1-3)GalNAc(b1-3)Gal(a1-4)Gal(b1-4)Glc
Summary of the method: as §1

[2] = molecular target: Fuc(a1-2)Gal(b1-3)GlcNAc(b1-3)Gal(b1-4)Glc
Summary of the method: as §1

[3] = molecular target: Fuc(a1-2)Gal(b1-3)GlcNAc(b1-3)[Neu5Ac(a2-6)Gal(b1-4)GlcNAc(b1-6)]Gal(b1-4)Glc
Summary of the method: as §1

[4] = molecular target: Fuc(a1-2)Gal(b1-4)GlcNAc(b1-3)Gal(b1-4)GlcNAc(b1-3)Gal(b1-4)GlcNAc
Summary of the method: as §1

[5] = molecular target: Fuc(a1-2)[GalNAc(b1-3)]Gal
Summary of the method: as §1

Fuc(a1-3)GlcNAc = molecular target: Fuc(a1-3)GlcNAc
Summary of the method: as §1

[6] = molecular target: Fuc(a1-3)[GalNAc(b1-4)]GlcNAc6S
Summary of the method: as §1

Gal(a1-3)Gal = molecular target: Gal(a1-3)Gal
Summary of the method: as §1

Gal(a1-3)Gal(b1-4)GlcNAc = molecular target: Gal(a1-3)Gal(b1-4)GlcNAc
Summary of the method: as §1

[7] = molecular target: Gal(a1-3)Gal(b1-4)GlcNAc(b1-6)GalNAc
Summary of the method: as §1

[8] = molecular target: Gal(a1-4)Gal(b1-4)GlcNAc(b1-2)Man(a1-3)[Gal(a1-4)Gal(b1-4)GlcNAc(b1-2)Man(a1-6)]Man(b1-4)GlcNAc(b1-4)GlcNAc
Summary of the method: as §1

Gal(b1-3)Gal(b1-4)GlcNAc = molecular target: Gal(b1-3)Gal(b1-4)GlcNAc
Summary of the method: as §1

Gal(b1-3)GalNAc = molecular target: Gal(b1-3)GalNAc
Summary of the method: as §1

[9] = molecular target: Gal(b1-3)GalNAc(a1-3)[Fuc(a1-2)]Gal(b1-4)Glc
Summary of the method: as §1

[10] = molecular target: Gal(b1-3)GalNAc(a1-3)[Fuc(a1-2)]Gal(b1-4)GlcNAc
Summary of the method: as §1

[11] = molecular target: Gal(b1-3)GalNAc(b1-4)Gal(b1-4)Glc
Summary of the method: as §1

[12] = molecular target: Gal(b1-3)GlcNAc(a1-3)Gal(b1-4)GlcNAc
Summary of the method: as §1

[13] = molecular target: Gal(b1-3)GlcNAc(b1-3)Gal(b1-4)GlcNAc(b1-3)Gal(b1-4)GlcNAc(b1-2)[Gal(b1-3)GlcNAc(b1-3)Gal(b1-4)GlcNAc(b1-3)Gal(b1-4)GlcNAc(b1-6)]Man(a1-6)[Gal(b1-3)GlcNAc(b1-3)Gal(b1-4)GlcNAc(b1-3)Gal(b1-4)GlcNAc(b1-2)Man(a1-3)]Man(b1-4)GlcNAc(b1-4)[Fuc(a1-6)]GlcNAc
Summary of the method: as §1

[14] = molecular target: Gal(b1-3)GlcNAc(b1-6)GalNAc
Summary of the method: as §1

[15] = molecular target: Gal(b1-4)GlcNAc(b1-2)Man(a1-3)[Gal(b1-4)GlcNAc(b1-2)Man(a1-6)][Gal(b1-4)GlcNAc(b1-4)]Man(b1-4)GlcNAc(b1-4)[Fuc(a1-6)]GlcNAc
Summary of the method: as §1

[16] = molecular target: Gal(b1-4)GlcNAc(b1-2)Man(a1-6)[GlcNAc(b1-2)Man(a1-3)]Man(b1-4)GlcNAc(b1-4)GlcNAc
Summary of the method: as §1

[17] = molecular target: Gal(b1-4)GlcNAc(b1-2)[Gal(b1-4)GlcNAc(b1-6)]Man(a1-6)[GlcNAc(b1-4)][Gal(b1-4)GlcNAc(b1-2)Man(a1-3)]Man(b1-4)GlcNAc(b1-4)GlcNAc
Summary of the method: as §1

[18] = molecular target: Gal(b1-4)GlcNAc(b1-2)[Gal(b1-4)GlcNAc(b1-6)]Man(a1-6)[GlcNAc(b1-4)][Gal(b1-4)GlcNAc(b1-2)[Gal(b1-4)GlcNAc(b1-4)]Man(a1-3)]Man(b1-4)GlcNAc(b1-4)[Fuc(a1-6)]GlcNAc
Summary of the method: as §1

[19] = molecular target: Gal(b1-4)GlcNAc(b1-3)Gal(b1-4)GlcNAc(b1-3)Gal(b1-4)GlcNAc(b1-2)Man(a1-3)[Gal(b1-4)GlcNAc(b1-3)Gal(b1-4)GlcNAc(b1-3)Gal(b1-4)GlcNAc(b1-2)Man(a1-6)]Man(b1-4)GlcNAc(b1-4)[Fuc(a1-6)]GlcNAc
Summary of the method: as §1

[20] = molecular target: Gal(b1-4)GlcNAc(b1-3)Gal(b1-4)GlcNAc(b1-3)Gal(b1-4)GlcNAc(b1-3)Gal(b1-4)GlcNAc(b1-3)Gal(b1-4)GlcNAc(b1-2)Man(a1-3)[Gal(b1-4)GlcNAc(b1-3)Gal(b1-4)GlcNAc(b1-3)Gal(b1-4)GlcNAc(b1-3)Gal(b1-4)GlcNAc(b1-3)Gal(b1-4)GlcNAc(b1-2)Man(a1-6)]Man(b1-4)GlcNAc(b1-4)[Fuc(a1-6)]GlcNAc
Summary of the method: as §1

[21] = molecular target: Gal(b1-4)GlcNAc(b1-3)Gal(b1-4)GlcNAc(b1-3)Gal(b1-4)GlcNAc(b1-3)Gal(b1-4)GlcNAc(b1-3)Gal(b1-4)GlcNAc(b1-3)Gal(b1-4)GlcNAc(b1-2)Man(a1-3)[Gal(b1-4)GlcNAc(b1-3)Gal(b1-4)GlcNAc(b1-3)Gal(b1-4)GlcNAc(b1-3)Gal(b1-4)GlcNAc(b1-3)Gal(b1-4)GlcNAc(b1-3)Gal(b1-4)GlcNAc(b1-2)Man(a1-6)]Man(b1-4)GlcNAc(b1-4)GlcNAc
Summary of the method: as §1

[22] = molecular target: Gal(b1-4)GlcNAc(b1-3)Gal(b1-4)GlcNAc(b1-3)GalNAc
Summary of the method: as §1

[23] = molecular target: Gal(b1-4)GlcNAc(b1-3)Gal(b1-4)GlcNAc(b1-3)[Gal(b1-4)GlcNAc(b1-3)Gal(b1-4)GlcNAc(b1-6)]GalNAc
Summary of the method: as §1

[24] = molecular target: Gal(b1-4)GlcNAc(b1-3)GalNAc
Summary of the method: as §1

Gal(b1-6)Gal = molecular target: Gal(b1-6)Gal
Summary of the method: as §1

Gal3S(b1-3)GlcNAc = molecular target: Gal3S(b1-3)GlcNAc
Summary of the method: as §1

B1: AAL (Agrocybe aegerita), Q6WY08 (protein)
chain: MQGVNIYNISAGTSVDLAAPVTTGDIVTFFSSALNLNAGAGNPNNTTLNLFAENGAYLLHIAHRLQENVIIFNSRQPDGPWLVEQRVSDVANQFAGIDGKAMVTVFDHGDKYQVVINEKTVIQYTKQISGLTLSLSYNATEETSIFSTVVEAVTYTGLALEHHHHHH
- glycan array binding signal (z-score) (Fuc(a1-2)Gal(b1-3)GalNAc): -0.198
- glycan array binding signal (z-score) [1]: -0.075
- glycan array binding signal (z-score) [2]: -0.394
- glycan array binding signal (z-score) [3]: 0.013
- glycan array binding signal (z-score) [4]: -0.151
- glycan array binding signal (z-score) [5]: -0.544
- glycan array binding signal (z-score) (Fuc(a1-3)GlcNAc): -0.394
- glycan array binding signal (z-score) [6]: -0.005
- glycan array binding signal (z-score) (Gal(a1-3)Gal): -0.04
- glycan array binding signal (z-score) (Gal(a1-3)Gal(b1-4)GlcNAc): -0.342
- glycan array binding signal (z-score) [7]: -0.072
- glycan array binding signal (z-score) [8]: 0.969
- glycan array binding signal (z-score) (Gal(b1-3)Gal(b1-4)GlcNAc): -0.287
- glycan array binding signal (z-score) (Gal(b1-3)GalNAc): -0.177
- glycan array binding signal (z-score) [9]: -0.298
- glycan array binding signal (z-score) [10]: -0.341
- glycan array binding signal (z-score) [11]: -0.435
- glycan array binding signal (z-score) [12]: 0.927
- glycan array binding signal (z-score) [13]: 0.029
- glycan array binding signal (z-score) [14]: 0.316
- glycan array binding signal (z-score) [15]: -0.332
- glycan array binding signal (z-score) [16]: -0.263
- glycan array binding signal (z-score) [17]: 4.37
- glycan array binding signal (z-score) [18]: -0.265
- glycan array binding signal (z-score) [19]: 1.22
- glycan array binding signal (z-score) [20]: -0.033
- glycan array binding signal (z-score) [21]: 0.376
- glycan array binding signal (z-score) [22]: -0.163
- glycan array binding signal (z-score) [23]: 0.226
- glycan array binding signal (z-score) [24]: -0.105
- glycan array binding signal (z-score) (Gal(b1-6)Gal): -0.264
- glycan array binding signal (z-score) (Gal3S(b1-3)GlcNAc): -0.185
